# Assay results published in PubChem BioAssay (NCI).
# Compounds without any hit were thinned out: in the full panel of roughly 83,000, 20% have a hit.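 Single-dose data. Exposure time 48 hours. Values below 10 considered active.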 A number with no mark means an inactive call. Active and inactive are the calls of the source.
# How the values were obtained:
# Assay in all cases: NCI-60 one-dose screen, 48 h (100 = growth as untreated, 0 = no growth, -100 = all killed)
# Conditions in all cases: 10 µM
# T-47D breast = tested on: T-47D breast
# BT-549 breast = tested on: BT-549 breast
# MDA-MB-435 melanoma = tested on: MDA-MB-435 melanoma
# SW-620 colon = tested on: SW-620 colon
# MCF7 breast = tested on: MCF7 breast
# HCT-116 colon = tested on: HCT-116 colon
# HCC-2998 colon = tested on: HCC-2998 colon
# KM12 colon = tested on: KM12 colon
Compound,growth (T-47D breast),growth (BT-549 breast),growth (MDA-MB-435 melanoma),growth (SW-620 colon),growth (MCF7 breast),growth (HCT-116 colon),growth (HCC-2998 colon),growth (KM12 colon)
O=[N+]([O-])c1ccc(/C(=C/c2ccccc2)[n+]2ccccc2)cc1,112%,109%,101%,103%,98.7%,107%,126%,125%
COc1ccc(-c2cc(-c3ccc(Cl)cc3)nc(SCCCCCCC(=O)NO)n2)cc1OC,36.1%,79.6%,69.1%,46.3%,24.6%,41.8%,80.3%,69.4%
CCN(CC)CCOC(=O)c1cc(OCc2ccccc2)c(OCc2ccccc2)c(OCc2ccccc2)c1,66.8%,86.8%,74.7%,19.7%,8.2% (active),24%,53.8%,40.7%
CC1OC2CC(=O)OC2C2=C1C(=O)c1c(O)c3c(c(O)c1C2=O)C1CC(O)C3(O)C(C)O1 (stereo not given),-21.4% (active),-98.7% (active),-0.0926% (active),-36.4% (active),-71% (active),-91.5% (active),-28.4% (active),-34.7% (active)
CCCCc1oc2ccccc2c1C(=O)c1cc(I)c(OCCN(CC)CC)c(I)c1,7% (active),-50% (active),-56.2% (active),-96.3% (active),-67% (active),-61.4% (active),-88.5% (active),-47.6% (active)
CCOC(=O)c1cc(C(=O)c2cc(OC)cc(OC)c2)n2nc(C)ccc12,43.9%,48.7%,-16.2% (active),17.8%,20.8%,25.2%,54.1%,29.4%
O=C(O)COc1c(Cl)cc([N+](=O)[O-])cc1Cl,108%,90%,105%,110%,94.7%,83.4%,101%,98.1%
NS(=O)(=O)c1ccc(N2N=C(c3ccccc3)CCC2=O)cc1,102%,223%,97.3%,109%,95.4%,86.8%,97%,188%
COc1ccc(/C=C2\CCCC3=C2NC(N)=NC3c2ccc(OC)c(OC)c2)cc1OC (stereo not given),78.6%,36.1%,30.8%,40.7%,27.6%,7.91% (active),88%,32.1%
NS(=O)(=O)Oc1ccc(-c2ccc3sccc3c2)cc1,105%,91.1%,104%,99.9%,120%,95.3%,99.2%,101%
O=C1/C=C/[C@@H](O)[C@@H]2C[C@@H](O)C[C@H]2/C=C/CCC[C@H](C(F)(F)F)O1,-57.2% (active),15.8%,6.68% (active),-23.1% (active),-64.2% (active),-30.4% (active),-36.5% (active),30%
O=C(CCCCNC(=O)c1nc(-c2ccccc2)n(-c2ccccc2)n1)NO,35%,94.7%,79.2%,64.4%,67.6%,54.6%,94.4%,92.9%
COc1ccc(-c2cc(-c3ccccc3)nc(SCCCCCCC(=O)NO)n2)cc1,33.5%,85.4%,35.5%,22.6%,30.4%,25.1%,79.4%,60.3%
Cc1ccc(/C=C/C(=O)C(=O)/C=C/c2ccc(C)cc2)cc1,92.4%,95.3%,76.9%,100%,23.8%,-36.8% (active),110%,93.8%
CC[C@@H]1NC(=O)[C@H]([C@H](O)[C@H](C)C/C=C/c2ccc(CN3C(=O)CCCC3=O)cc2)N(C)C(=O)[C@H](C(C)C)N(C)C(=O)[C@H](CC(C)C)N(C)C(=O)[C@H](CC(C)C)N(C)C(=O)[C@@H](C)NC(=O)[C@H](C)NC(=O)[C@H](CC(C)C)N(C)C(=O)[C@H](C(C)C)NC(=O)[C@H](CC(C)C)N(C)C(=O)CN(C)C1=O,25.3%,8.44% (active),10.8%,56%,25.3%,16%,69.6%,45.9%
